# Records with an inconclusive call do not appear. Activity calls are given as the source filed them. Calls follow the shape of the dose curve; as a rule, active = well fitted cell-killing curve with a large enough effect; inconclusive = small, poorly fitted or top-dose-only effect; inactive = flat fitted curve, though single readings scatter.
# Test: Identifying Small Molecule Inhibitors of Pancreatic Cancer Stem Cells (SN12C, Adherent) (AID 1259358);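 also: cell survival measured after 48 h of compound exposure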
# Conditions: viability/growth inhibition
# Outline: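 Viability is scored by CellTiter-Glo luminescence 48 h after dosing, expressed as percent activity against vehicle and no-cell references. Spheroid formats rely on cells cultured 14 days in stem cell media beforehand.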
# Potency is read from the fitted curve at half-maximal effect.
row,SMILES,Potency
1,COc1cc2c(cc1O)CC[C@@H]1[C@@H]2CC[C@]2(C)[C@@H](O)CC[C@@H]12,2350 nM (active)
2,Nc1ccn([C@@H]2O[C@H](CO)[C@@H](O)C2(F)F)c(=O)n1,54 nM (active)
3,COc1cccc2c1C(=O)c1c(O)c3c(c(O)c1C2=O)C[C@@](O)(C(=O)CO)C[C@@H]3O[C@H]1C[C@H](N)[C@H](O)[C@H](C)O1,3320 nM (active)

# Reference: PubChem BioAssay (NCATS)
